According to the supplement of paper PMC12632987:

T1: USP38, Q8NB14
T1 chain: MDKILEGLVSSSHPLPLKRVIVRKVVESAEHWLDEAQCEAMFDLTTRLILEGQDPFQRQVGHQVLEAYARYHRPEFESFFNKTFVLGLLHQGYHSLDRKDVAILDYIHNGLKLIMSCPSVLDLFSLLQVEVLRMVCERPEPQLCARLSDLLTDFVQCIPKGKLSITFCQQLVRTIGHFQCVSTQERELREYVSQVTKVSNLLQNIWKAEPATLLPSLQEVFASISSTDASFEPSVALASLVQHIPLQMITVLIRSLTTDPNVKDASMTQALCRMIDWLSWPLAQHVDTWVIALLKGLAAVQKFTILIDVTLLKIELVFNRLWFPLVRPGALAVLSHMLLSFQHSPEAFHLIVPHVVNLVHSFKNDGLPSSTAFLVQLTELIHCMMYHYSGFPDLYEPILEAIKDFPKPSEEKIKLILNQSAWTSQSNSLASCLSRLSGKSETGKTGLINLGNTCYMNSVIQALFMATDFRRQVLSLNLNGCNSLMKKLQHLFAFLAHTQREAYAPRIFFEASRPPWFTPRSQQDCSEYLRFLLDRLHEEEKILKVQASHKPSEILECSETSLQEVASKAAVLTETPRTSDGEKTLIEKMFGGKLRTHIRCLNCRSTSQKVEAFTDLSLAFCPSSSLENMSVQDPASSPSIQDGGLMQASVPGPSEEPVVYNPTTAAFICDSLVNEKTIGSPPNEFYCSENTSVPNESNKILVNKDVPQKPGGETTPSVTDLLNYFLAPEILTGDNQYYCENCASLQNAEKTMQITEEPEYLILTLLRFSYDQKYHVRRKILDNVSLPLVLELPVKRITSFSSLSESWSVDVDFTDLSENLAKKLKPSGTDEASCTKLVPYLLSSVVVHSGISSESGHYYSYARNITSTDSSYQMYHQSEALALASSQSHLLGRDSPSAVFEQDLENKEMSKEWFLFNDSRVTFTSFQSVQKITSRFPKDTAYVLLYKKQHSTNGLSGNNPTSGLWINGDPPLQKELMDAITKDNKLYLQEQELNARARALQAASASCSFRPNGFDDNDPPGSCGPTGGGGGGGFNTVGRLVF

B1: usp_38_diff_out_18_28_398 (protein)
chain: SAAERAELEAELAALQKELDALITEATAAATAALTAHPDSAEVWALVDALFDHLGAAAAALREARRLLREGGPLEEVRAALAAAQAHLAEARALLAELKA
B2: usp_38_diff_out_18_28_402 (protein)
chain: MEEEIEKKIEEAEKRTDELIDEYVELGEKAFLKYHEDPSSEELLEKLDKLADELGKAAQAVNLMRENRDDPEKVEKEYAEFEKYYEKAKKLLEEIKKLLE
B3: usp_38_diff_out_18_28_405 (protein)
chain: MQEEIEKKIEEAEKRTNELIDKYTEAATRAFEAYAEDPSKTELVKAINEASDALGKAAQAVNEMKRNKDDPEKVEKELKKFEEAYKKAEEAIAKIEELIA
B4: usp_38_diff_out_18_28_404 (protein)
chain: MMEEIQKKIEEAEKEADKLIDEYTKAATEAFLKYAEDPSATELVEAVNKAADALGEAAKAVNEMRRHKDDPEKVEKELKKFEEAKKKAEEALKEIKKLIA
B5: usp_38_diff_out_18_28_403 (protein)
chain: MQEEVEKKIKEAEKKTDELIDKYTEAATAGFLKYAEDPSATELVEAVRAAADALGAAAQAVNEMKRNKDDPEKVEELLKKFEEAYKKAEEALKEIERLIA
B6: usp_38_diff_out_18_28_399 (protein)
chain: EEEERRRLEEELRRLEEELDELIDEAVEAATKALTAHPGDEAVEALVRELFDHLGAAAAALREARELLRAGGDPEEVRRLLEEAREHLEKAREALKELKA
B7: usp_38_diff_out_18_28_412 (protein)
chain: SAAAVQATIDQMKADLDALIDEANEVSEKAFLKYGEDPSSTELLAAVNELWDHLGAAAQAVNDARRNRDNEAAVAAKAAEFKKHADKAKEKIAEIKKLIA
B8: usp_38_diff_out_18_28_397 (protein)
chain: EEERREELERRLEELERELDALIREATEAATAALEAHPDSAEVWALVDALFDALGAAAAHLRRARELLREGGPLEEVERELEKAEAHLAEARALLAELKA
B9: usp_38_diff_out_18_28_407 (protein)
chain: MEEEIKEKIEEAKKRLDELIDRYVEIATKAFLKYHENPESKELLEKVRKLADELGKAAQAVNLMRENKDNEEKVEEELEKFEKHYEEAEKLLEEIEKLIK
B10: usp_38_diff_out_18_28_396 (protein)
chain: AEAERAALEKRLAELQKRLDALITEATAAATAALEAHPDDAAVWALVAQLFDALGAAAAALQRARELLRAGGPLEEVQAALDEAEAHLAQAEALLAELKA
B11: usp_38_diff_out_18_28_409 (protein)
chain: AKEEIEKKIEEAEKELDELIDEYVKISTEAFLKYHEDPSSKELLEAVNELADELGKAAQAVNEMRKNRDDKEAVEKQLKVFEEHKKKAEELLKKIKELIK
B12: usp_38_diff_out_18_28_400 (protein)
chain: MQEEIQKIIEENEKKTNELIDKYTELGEKAFLAYHEDPSNEELLEKLDELADALGKAAKKVNEMRENKNDPEKVKEYSKEFEEYYKKAEALMKEIEKLLA
B13: usp_38_diff_out_18_28_401 (protein)
chain: MEEEIEKKIKEAKEKTDEMIDEYVELGEQAFLKYHEDPSSEHLLELLNEAADALGKAAKAVNLMRENKDDPEKVEKELEKFKKYSEKAEKLFEEIKKELE
B14: usp_38_diff_out_18_28_411 (protein)
chain: KKEEIQEKIKKAEEKLDKLIDKYVEISTKAFLKYHENPESKELLEAVDKLADELGKAAQHVNLMRENKDDEEKVEKELKEFEEHSKKAEELLKKVEELIK
B15: usp_38_diff_out_18_28_410 (protein)
chain: KKEEIEKKIEEAEEELDKLIDEYVEVATEAFLKYHEDPSSEELLEKVRELADELGKAAKAVNEMRENKDNEEKVEEELEKFKKHKEEAEKLLKEVKELIK
B16: usp_38_diff_out_18_28_406 (protein)
chain: SSEEIEKKIEEAKEETDKLIDRYVEISTAAFLKYHEDPSSEELLKKVNELADALGKAAKAVNEMRENKDNEEKVEKYLEEYKKYSEEAEKLLEEIEKLIK

Target: T1, USP38, Q8NB14
Assay: median log2 fold change of GCK-ALFA target abundance (FLAG IP / Myc IP barcode read proportion) (log2 ratio); each designed protein is fused to an ALFA-tag nanobody in HEK293 cells to bring the named protein to FLAG-tagged glucokinase (GCK); Myc marks an untargeted standard; higher = target protein stabilised (more abundant)
Settings: target protein: 3xFLAG-MCP-GCK-ALFA reporter; HEK293 landing pad (RPLP)
Outline: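 HEK293 landing-pad cells received a recombined binder library fused to the ALFA nanobody and were induced with 2 μg mL^−1 doxycycline, then transfected with a plasmid encoding a FLAG-tagged target and a Myc-tagged standard. Lysates were collected after 48 h for anti-FLAG and anti-Myc immunoprecipitation, and the circular RNA barcodes were reverse transcribed, amplified and sequenced. Target abundance for each binder is the median log2 ratio of FLAG to Myc barcode read proportions. Barcodes had to reach a proportion of at least 10^−7 in both replicates, each binder needed at least 3 barcodes per replicate, a pseudocount of 10^−6 was applied, and the two replicates were pooled.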

Binder | median log2 fold change
B1 | 0.000517
B2 | 0.282
B3 | 0.0557
B4 | -0.178
B5 | -0.0578
B6 | -0.117
B7 | -0.188
B8 | -0.194
B9 | -0.152
B10 | -0.054
B11 | -0.273
B12 | -1.05
B13 | -0.818
B14 | -0.206
B15 | -0.357
B16 | 0.0217
